According to PubChem BioAssay AID1159580 (chemical genetic matrix, 2015):
The campaign covered roughly 5,500 compounds. About 2,000 (36%) were called active. Inconclusive results (about 18%) are left out. No stated cut-off is given here; in the data, active means normalized growth mostly below about 0.91 (no sharp cut-off); inconclusive means no clear call, values can overlap the other calls; inactive means mostly above about 0.92. The list shows a part of the results.

Assay: chemical genetic growth profiling, strain panel (AID 1159580);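 further: tested at 20 µM; growth read once vehicle control cultures reached saturation at 30 °C; 1 = growth at the plate median or of vehicle wells; lower values mean less growth of the strain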
Conditions: growth OD

Measured: normalized growth

CC1(C)S[C@@H]2[C@H](NC(=O)COc3ccccc3)C(=O)N2[C@H]1C(=O)O
inactive: S. cerevisiae deletion strains, locus YJR075W, strain HOC1, hits give low values 1 | S. cerevisiae deletion strains, locus YKL009W, strain mrt4, hits give low values 1.03 | S. cerevisiae deletion strains, locus YKL068W, hits give low values 1.02 | S. cerevisiae deletion strains, locus YKL085W, strain MDH1 (second series), hits give low values 1.01 | S. cerevisiae deletion strains, locus YKL085W, strain MDH1, hits give low values 1.01 | S. cerevisiae deletion strains, locus YKL160W, strain elf1, hits give low values 0.977 | S. cerevisiae deletion strains, locus YKL190W, strain CNB1, hits give low values 0.992 | S. cerevisiae deletion strains, locus YKR001C, strain vps1, hits give low values 1.03 | S. cerevisiae deletion strains, locus YKR026C, strain gcn3, hits give low values 0.983 | S. cerevisiae deletion strains, locus YKR091W, strain srl3, hits give low values 0.991 | S. cerevisiae deletion strains, locus YLL001W, strain dnm1, hits give low values 0.935 | S. cerevisiae deletion strains, locus YLL026W, hits give low values 0.983 | S. cerevisiae deletion strains, locus YLL041C, strain sdh2, hits give low values 0.999 | S. cerevisiae deletion strains, locus YLR027C, strain aat2, hits give low values 0.973 | S. cerevisiae deletion strains, locus YLR039C, strain RIC1, hits give low values 1.04 | S. cerevisiae deletion strains, locus YLR058C, strain SHM2, hits give low values 1 | S. cerevisiae deletion strains, locus YLR102C, strain apc9, hits give low values 1.02 | S. cerevisiae deletion strains, locus YLR113W, strain HOG1, hits give low values 0.994 | S. cerevisiae deletion strains, locus YLR221C, strain rsa3, hits give low values 1.01 | S. cerevisiae deletion strains, locus YLR258W, strain gsy2, hits give low values 0.999 | S. cerevisiae deletion strains, locus YLR262C, strain YPT6 (second series), hits give low values 0.968 | S. cerevisiae deletion strains, locus YLR262C, strain YPT6, hits give low values 1.04 | S. cerevisiae deletion strains, locus YLR268W, strain sec22, hits give low values 1.03 | S. cerevisiae deletion strains, locus YLR320W, strain mms22, hits give low values 0.99 | S. cerevisiae deletion strains, locus YLR330W, strain CHS5, hits give low values 1 | S. cerevisiae deletion strains, locus YLR342W, strain FKS1 (second series), hits give low values 0.976 | S. cerevisiae deletion strains, locus YLR342W, strain FKS1, hits give low values 0.975 | S. cerevisiae deletion strains, locus YLR357W, strain rsc2, hits give low values 0.992 | S. cerevisiae deletion strains, locus YLR370C, strain arc18, hits give low values 1 | S. cerevisiae deletion strains, locus YLR371W, strain rom2, hits give low values 1.02 | S. cerevisiae deletion strains, locus YLR384C, strain iki3, hits give low values 0.98 | S. cerevisiae deletion strains, locus YLR418C, strain cdc73, hits give low values 1.06 | S. cerevisiae deletion strains, locus YML016C, strain PPZ1, hits give low values 1.01 | S. cerevisiae deletion strains, locus YML032C, strain rad52, hits give low values 1.04 | S. cerevisiae deletion strains, locus YML120C, strain ndi1, hits give low values 0.995 | S. cerevisiae deletion strains, locus YML124C, strain tub3, hits give low values 1.03 | S. cerevisiae deletion strains, locus YMR058W, strain fet3, hits give low values 0.988 | S. cerevisiae deletion strains, locus YMR078C, strain ctf18, hits give low values 1.02 | S. cerevisiae deletion strains, locus YMR125W, strain sto1, hits give low values 1.01 | S. cerevisiae deletion strains, locus YMR129W, hits give low values 0.998 | S. cerevisiae deletion strains, locus YMR205C, strain PFK2, hits give low values 0.994 | S. cerevisiae deletion strains, locus YMR223W, strain ubp8, hits give low values 1.02 | S. cerevisiae deletion strains, locus YMR231W, strain pep5, hits give low values 1.01 | S. cerevisiae deletion strains, locus YMR263W, strain SAP30, hits give low values 1 | S. cerevisiae deletion strains, locus YMR307W, strain GAS1, hits give low values 0.989 | S. cerevisiae deletion strains, locus YNL067W, strain RPL9B, hits give low values 1.01 | S. cerevisiae deletion strains, locus YNL071W, strain lat1, hits give low values 1 | S. cerevisiae deletion strains, locus YNL128W, strain TEP1, hits give low values 1.01 | S. cerevisiae deletion strains, locus YNL153C, strain GIM3, hits give low values 1 | S. cerevisiae deletion strains, locus YNL183C, strain NPR1, hits give low values 0.937 | S. cerevisiae deletion strains, locus YNL209W, strain ssb2, hits give low values 1 | S. cerevisiae deletion strains, locus YNL233W, strain BNI4, hits give low values 1.01 | S. cerevisiae deletion strains, locus YNL248C, strain rpa49, hits give low values 1.03 | S. cerevisiae deletion strains, locus YNL250W, strain rad50, hits give low values 1.03 | S. cerevisiae deletion strains, locus YNL271C, strain bni1, hits give low values 1.02 | S. cerevisiae deletion strains, locus YNL298W, strain CLA4, hits give low values 1.04 | S. cerevisiae deletion strains, locus YNL307C, strain MCK1, hits give low values 1.03 | S. cerevisiae deletion strains, locus YNL322C, strain KRE1 (second series), hits give low values 0.997 | S. cerevisiae deletion strains, locus YNL322C, strain KRE1, hits give low values 1 | S. cerevisiae deletion strains, locus YNR049C, strain mso1, hits give low values 0.994 | S. cerevisiae deletion strains, locus YNR052C, strain pop2, hits give low values 1.01 | S. cerevisiae deletion strains, locus YOL006C, strain TOP1, hits give low values 1.05 | S. cerevisiae deletion strains, locus YOL012C, strain htz1 1.38 | S. cerevisiae deletion strains, locus YOL147C, strain pex11, hits give low values 1.02 | S. cerevisiae deletion strains, locus YOR001W, strain rrp6, hits give low values 0.983 | S. cerevisiae deletion strains, locus YOR061W, strain CKA2, hits give low values 1.02 | S. cerevisiae deletion strains, locus YOR069W, strain VPS5, hits give low values 1 | S. cerevisiae deletion strains, locus YOR070C, strain gyp1, hits give low values 1 | S. cerevisiae deletion strains, locus YOR080W, strain dia2, hits give low values 0.986 | S. cerevisiae deletion strains, locus YOR083W, strain WHI5, hits give low values 0.954 | S. cerevisiae deletion strains, locus YOR106W, strain vam3, hits give low values 0.963 | S. cerevisiae deletion strains, locus YOR136W, strain idh2, hits give low values 1.03 | S. cerevisiae deletion strains, locus YOR144C, strain elg1, hits give low values 1.02 | S. cerevisiae deletion strains, locus YOR184W, strain ser1, hits give low values 1.04 | S. cerevisiae deletion strains, locus YOR231W, strain MKK1, hits give low values 1.02 | S. cerevisiae deletion strains, locus YOR265W, strain rbl2, hits give low values 1 | S. cerevisiae deletion strains, locus YOR270C, strain vph1, hits give low values 1.01 | S. cerevisiae deletion strains, locus YOR290C, strain snf2, hits give low values 1.01 | S. cerevisiae deletion strains, locus YOR316C, strain cot1, hits give low values 1.02 | S. cerevisiae deletion strains, locus YPL051W, strain arl3, hits give low values 0.982 | S. cerevisiae deletion strains, locus YPL055C, strain LGE1, hits give low values 1.01 | S. cerevisiae deletion strains, locus YPL078C, strain atp4, hits give low values 0.955 | S. cerevisiae deletion strains, locus YPL106C, strain sse1, hits give low values 0.998 | S. cerevisiae deletion strains, locus YPL240C, strain hsp82, hits give low values 1 | S. cerevisiae deletion strains, locus YPL241C, strain CIN2, hits give low values 1 | S. cerevisiae deletion strains, locus YPL256C, strain CLN2, hits give low values 0.968 | S. cerevisiae deletion strains, locus YPR119W, strain clb2, hits give low values 1.02 | S. cerevisiae deletion strains, locus YPR141C, strain kar3, hits give low values 1.03 | S. cerevisiae deletion strains, locus YPR163C, strain tif3, hits give low values 1.04 | S. cerevisiae deletion strains, locus YPR167C, strain met16, hits give low values 1.02 | S. cerevisiae deletion strains, strain wtn01, hits give low values 1.02 | S. cerevisiae strains, strain wild type, hits give low values 1.01
